Bioassay records as filed in PubChem.
TGFb SMAD3 inh: TGF-b pathway inhibition; HepG2 CAGA-GFP TGF-b/SMAD3 reporter, GFP fluorescence, 18 h; TGF-beta stimulated, 500 pg/mL final; Potency, µM (highest dose often 46.1 µM), inactives show at the highest dose activity, negative = inhibition, usual class: inhibitors; actives 1.2% (n = 410,000); AID 588855; also: potency is read from the fitted curve at half-maximal effect; % is scaled to controls: 0 for no effect and ±100 for the full control effect; nearly all actives have a fitted effect of over 65% in size
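Inhibition of TGF-beta-driven CAGA-GFP reporter expression in HEPG2 cells is measured by cellular GFP fluorescence after 18 h stimulation with 500 pg/mL recombinant TGF-beta in 1% FBS medium at 37 degrees C.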
TDP1 block: inhibitors of human tyrosyl-DNA phosphodiesterase TDP1; Q9NUW8; actives 0.28% (n = 350,000); AID 485290; Potency, µM (doses to about 130 µM), without a hit: top-dose activity change, negative = inhibition, usual class: inhibitors; recombinant TDP1, AlphaScreen DNA substrate cleavage; also: potency is read from the fitted curve at half-maximal effect; % is scaled to controls: 0 for no effect and ±100 for the full control effect; nearly all actives have a fitted effect of over 40% in size
Target sequence (Q9NUW8 whole entry, looked up): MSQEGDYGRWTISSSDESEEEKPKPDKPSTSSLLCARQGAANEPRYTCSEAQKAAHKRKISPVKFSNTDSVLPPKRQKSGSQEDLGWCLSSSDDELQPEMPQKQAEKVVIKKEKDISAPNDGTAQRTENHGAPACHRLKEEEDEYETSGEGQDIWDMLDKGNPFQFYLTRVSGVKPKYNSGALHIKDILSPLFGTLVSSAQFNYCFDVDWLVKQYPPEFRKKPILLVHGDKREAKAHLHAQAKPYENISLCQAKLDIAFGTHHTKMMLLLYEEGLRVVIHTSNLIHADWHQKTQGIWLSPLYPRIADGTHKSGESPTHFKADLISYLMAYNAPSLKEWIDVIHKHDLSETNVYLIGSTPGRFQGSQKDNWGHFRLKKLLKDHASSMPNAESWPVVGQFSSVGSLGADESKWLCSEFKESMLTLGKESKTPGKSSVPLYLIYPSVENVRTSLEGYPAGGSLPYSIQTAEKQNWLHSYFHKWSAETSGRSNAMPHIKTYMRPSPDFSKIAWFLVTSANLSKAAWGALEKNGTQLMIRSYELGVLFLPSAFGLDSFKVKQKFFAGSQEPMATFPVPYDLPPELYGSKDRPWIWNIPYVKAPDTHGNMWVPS
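Compounds were preincubated with Tdp1 (1 nM final) for 15 min at room temperature before substrate (15 nM final) started a 5 min reaction; beads (10 ug/ml final) were then added for 10 min before AlphaScreen detection.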
DT40 TDP1 no CPT: qHTS for Inhibitors of human tyrosyl-DNA phosphodiesterase 1 (TDP1): qHTS in cells in absence of CPT | DT40 Tdp1-/- hTDP1 cells, no CPT, ATP luminescence, 48 h | Potency, µM (series often up to 46.2 µM), without a hit: at the top dose activity change, negative = growth inhibition, usual class: inhibitors | actives 15% (n = 420,000) | AID 686978, 2013; also: potency is read from the fitted curve at half-maximal effect; % is scaled to controls: 0 for no effect and ±100 for the full control effect; nearly all actives have a fitted effect of over 55% in size
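Luminescent ATP content (CellTiter-Glo) served as the growth readout. Knockout chicken DT40 cells expressing human TDP1 were exposed to compounds without camptothecin for a minimum 48 hr at 37 °C.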
IL-1B inflam inh: blocks inflammasome-driven IL-1 beta release. THP-1 LPS/ATP IL-1B secretion, AlphaLISA, 16 h; stronger effect = lower value. activity change, % at 57.5 µM. actives 4.7% (n = 360,000); in the data active = activity change below about -50%; inconclusive = mostly about -30% to -49%; also: % is scaled to controls: 0 for no effect and ±100 for the full control effect
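THP-1 cells pretreated 1 hr with compounds (up to 57.5 uM final), then stimulated with LPS (250 ng/mL final) plus ATP (1.25 mM final); secreted IL-1B measured by AlphaLISA after 16 hr, decreased signal indicating inhibition.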
HepG2 tox: counter-screen for TGF-b inhibitors: cytotoxicity in HepG2 cells; actives 0.76% (n = 410,000); HepG2 CAGA-GFP viability, ATP luminescence, 18 h; Potency, µM (doses to about 46.1 µM), inactives show at the highest dose activity change, negative = cytotoxicity, usual class: cytotoxic; also: potency is read from the fitted curve at half-maximal effect
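HepG2 CAGA-GFP cells (1000/well, DMEM with 1% FBS) received compound, then TGF-beta at 500 pg/mL final, and were incubated 18 hours at 37 degrees C. Viability was read by CellTiter-Glo luminescence. Media-only wells were set as complete cell-killing and DMSO as no toxicity.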
DT40 TDP1 CPT: growth inhibition of DT40 Tdp1-/-;hTDP1 cells with camptothecin (screen for TDP1 inhibitors) | chicken DT40 Tdp1-/-;hTDP1 cells + 20 nM CPT, ATP luminescence, 48 h | Potency, µM (doses to about 46.2 µM), without a hit: top-dose activity change, negative = growth inhibition, hits mostly inhibitors | actives 12% (n = 420,000); also: potency is read from the fitted curve at half-maximal effect; % is scaled to controls: 0 for no effect and ±100 for the full control effect; nearly all actives have a fitted effect of over 55% in size
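Chicken DT40 Tdp1-/- cells complemented with human TDP1, 400 cells/well, exposed to compounds plus 20 nM camptothecin for at least 48 h at 37 C; viability read as ATP content by CellTiter-Glo luminescence.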
* = called active by the depositor; [ ] = dose if it differs, or a comment. Compounds with a hit are over-represented: about 18% of the library has one in this group of screens. Unless noted, calls follow the shape of the dose curve; as a rule, active = well fitted curve in the direction sought with a large enough effect; inconclusive = small, poorly fitted or top-dose-only effect, or another doubt; inactive = no such curve, though single readings can be large; an effect the other way counts as inactive or inconclusive.

What do the screens show for `c1ccc2nc3c(cc2c1)CCCC3`?
TGFb SMAD3 inh: -2%; DT40 TDP1 no CPT: -13%; HepG2 tox: -18%; DT40 TDP1 CPT: 0%

Results for COc1ccc(NC(=O)c2ccc3c(=O)n4nc(Nc5cc(C)ccc5C)sc4nc3c2)cc1 ?
TGFb SMAD3 inh: -31%; TDP1 block: 3%; DT40 TDP1 no CPT: 5.8µM*; HepG2 tox: -21%; DT40 TDP1 CPT: 6.5µM*

Results for Cc1ccc(NC(=S)N2CCN(Cc3ccc4c(c3)OCO4)CC2)c(C)c1 ?
TGFb SMAD3 inh: -18%; DT40 TDP1 no CPT: -18%; IL-1B inflam inh: 5; HepG2 tox: -16%; DT40 TDP1 CPT: -4%

How did COc1ccccc1NC(=O)Cc1csc(NC(=O)c2ccccc2)n1 do in these assays?
TGFb SMAD3 inh: -27%; TDP1 block: 10%; DT40 TDP1 no CPT: inconclusive; IL-1B inflam inh: 67; HepG2 tox: -17%; DT40 TDP1 CPT: inconclusive

What do the screens show for `Cc1ccc(OCC(=O)Nc2ccccc2C(=O)OCc2cc(=O)n3c(C)csc3n2)cc1`?
TGFb SMAD3 inh: -1%; TDP1 block: -6%; DT40 TDP1 no CPT: 21µM*; HepG2 tox: -15%; DT40 TDP1 CPT: 16µM*

What do the screens show for `CCCCn1c(CN2CCN(c3cccc(Cl)c3)CC2)nc2c1c(=O)n(C)c(=O)n2C`?
TGFb SMAD3 inh: -6%; TDP1 block: 8%; DT40 TDP1 no CPT: 6.5µM*; IL-1B inflam inh: -8; HepG2 tox: 2%; DT40 TDP1 CPT: 7.3µM*

Results for CCN(CC)CC(O)CN1c2ccccc2Sc2ccccc21 (stereo not given) ?
TGFb SMAD3 inh: 0%; DT40 TDP1 no CPT: inconclusive; IL-1B inflam inh: -68*; HepG2 tox: -2%; DT40 TDP1 CPT: inconclusive

What do the screens show for `CC1CCN(C(=O)Cn2c(=O)n(CCCCCC(=O)NCc3ccccc3Cl)c(=O)c3sccc32)CC1`?
TGFb SMAD3 inh: -1%; TDP1 block: 0%; DT40 TDP1 no CPT: 10µM*; HepG2 tox: -16%; DT40 TDP1 CPT: inconclusive

How did CC(C)C[C@H](NC(=O)c1[nH]cnc1C(=O)Nc1ccccc1)C(=O)OC(C)(C)C do in these assays?
TGFb SMAD3 inh: 16µM*; TDP1 block: 6%; DT40 TDP1 no CPT: inconclusive; IL-1B inflam inh: -11; HepG2 tox: -121%; DT40 TDP1 CPT: 26µM*

How did O=C(/C=C/c1ccc2c(c1)OCCCO2)c1ccc2ccccc2c1O do in these assays?
TGFb SMAD3 inh: 0%; TDP1 block: 12%; DT40 TDP1 no CPT: 12µM*; IL-1B inflam inh: 12; HepG2 tox: 12%; DT40 TDP1 CPT: inconclusive

How did CSc1ncc(C(=O)Nc2ccc(Cl)cc2)c(C)n1 do in these assays?
TGFb SMAD3 inh: inconclusive; DT40 TDP1 no CPT: inconclusive; IL-1B inflam inh: 22; HepG2 tox: -7%; DT40 TDP1 CPT: 12%

What do the screens show for `CCC12CCC3c4ccc(O)cc4CCC3C1CC(O)C2O` (stereo not given)?
TGFb SMAD3 inh: -9%; DT40 TDP1 no CPT: inconclusive; IL-1B inflam inh: 0; HepG2 tox: -34%; DT40 TDP1 CPT: inconclusive

Results for CC(C)CCN(C(=O)CCCSc1nc2ccccc2[nH]1)c1c(N)n(Cc2ccccc2)c(=O)[nH]c1=O ?
TGFb SMAD3 inh: 21%; TDP1 block: -12%[0.505 µM]; DT40 TDP1 no CPT: -22%; IL-1B inflam inh: -97*; HepG2 tox: -1%; DT40 TDP1 CPT: -21%

Results for CCOC(=O)C1=CCN(S(=O)(=O)c2ccccc2Br)C1c1ccccc1 (stereo not given) ?
TGFb SMAD3 inh: inconclusive; DT40 TDP1 no CPT: inconclusive; IL-1B inflam inh: 49; HepG2 tox: -15%; DT40 TDP1 CPT: inconclusive

Results for CN(CC(=O)Nc1ccc(S(=O)(=O)N2CCCC2)cc1)CC(=O)Nc1cccc(F)c1 ?
TGFb SMAD3 inh: -29%; TDP1 block: 0%; DT40 TDP1 no CPT: 23µM*; IL-1B inflam inh: -17; HepG2 tox: 1%; DT40 TDP1 CPT: 18µM*

How did O=C(NCCc1ccccc1F)C1CCC(=O)N(Cc2ccc(Cl)cc2)C1 (stereo not given) do in these assays?
TGFb SMAD3 inh: 2%; TDP1 block: 0%; DT40 TDP1 no CPT: 11%; IL-1B inflam inh: -11; HepG2 tox: -68%; DT40 TDP1 CPT: 0%

How did O=[N+]([O-])c1ccc2nc(-c3ccc(Cl)cc3)[nH]c2c1 do in these assays?
TGFb SMAD3 inh: inconclusive; TDP1 block: 5%; DT40 TDP1 no CPT: 16µM*; IL-1B inflam inh: inconclusive; HepG2 tox: -40%; DT40 TDP1 CPT: inconclusive

Results for Cc1ccc(S(=O)(=O)N(C)c2ccc(OCC(=O)Nc3nc(-c4ccccc4)cs3)cc2)cc1 ?
TGFb SMAD3 inh: -20%; TDP1 block: 1%; DT40 TDP1 no CPT: 13µM*; IL-1B inflam inh: 33; HepG2 tox: -3%; DT40 TDP1 CPT: 16µM*

How did COc1ccc(Cl)cc1S(=O)(=O)Nc1cccc(-c2ccc(N3CCCC3)nn2)c1 do in these assays?
TGFb SMAD3 inh: 4%; TDP1 block: 2%; DT40 TDP1 no CPT: -16%; HepG2 tox: 4%; DT40 TDP1 CPT: -19%

What do the screens show for `C=CCNc1nc(C(F)(F)F)nc2c1nnn2Cc1ccccc1Cl`?
TGFb SMAD3 inh: 3%; DT40 TDP1 no CPT: inconclusive; IL-1B inflam inh: 0; HepG2 tox: -28%; DT40 TDP1 CPT: inconclusive

How did Cc1ccc(Cl)cc1N(CC(=O)NC1CCCCC1)S(C)(=O)=O do in these assays?
TGFb SMAD3 inh: -20%; TDP1 block: 8%; DT40 TDP1 no CPT: 0%; IL-1B inflam inh: 6; HepG2 tox: 4%; DT40 TDP1 CPT: -1%

What do the screens show for `COC(=O)C1=C(C(=O)OC)[C@@H]2N(C)c3ccccc3[C@@]23C[C@@H](CO)N(C(=O)NCCBr)C3=N1`?
TGFb SMAD3 inh: -13%; TDP1 block: 5%; DT40 TDP1 no CPT: inconclusive; IL-1B inflam inh: -20; HepG2 tox: -18%; DT40 TDP1 CPT: inconclusive

Results for Cc1cc(C)cc(NC(=O)C2CCCN2S(=O)(=O)c2cccc3nsnc23)c1 (stereo not given) ?
TGFb SMAD3 inh: 9%; TDP1 block: 8%; DT40 TDP1 no CPT: inconclusive; HepG2 tox: 6%; DT40 TDP1 CPT: inconclusive

How did CC(C)N(Cc1ccccc1)C(=O)CCc1ccccc1 do in these assays?
TGFb SMAD3 inh: 0%; TDP1 block: 0%; DT40 TDP1 no CPT: inconclusive; IL-1B inflam inh: -24; HepG2 tox: -2%; DT40 TDP1 CPT: 15µM*

What do the screens show for `CCC(=O)N1N=C(c2cccs2)CC1c1ccc(C)cc1` (stereo not given)?
TGFb SMAD3 inh: -21%; DT40 TDP1 no CPT: inconclusive; IL-1B inflam inh: -8; HepG2 tox: -15%; DT40 TDP1 CPT: inconclusive
